# Shown are actives, neighbours in structure and some others; about 4.1% of the full set was active somewhere.
# DAX1 inh-1 = DAX1 (NR0B1) inhibitors on StAR promoter, primary screen, cell-based, luminescence, SF-1 (NR5A1), full-length DAX-1; HEK293T StAR-luciferase reporter, SF-1/DAX-1 repression relief; 370,000 compounds, 1.1% hits; inhibition, % at 6.8 µM;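 active = inhibition above the mean over all tested compounds plus 3 SD, cut at about 3.6% in these data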;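 note: 0% = DAX-1 cells with DMSO and 100% = cells lacking DAX-1 with DMSO; higher inhibition means more luminescence from relief of DAX-1 repression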
# hcDAF-12 act = H. contortus DAF-12 nuclear receptor activators, primary screen, cell-based, luminescence, HEK293, lit1-tk-luc reporter. 370,000 compounds, 1.4% hits. HEK293 hcDAF-12 lit1-tk-luc reporter; 0% DMSO, 100% Δ7-dafachronic acid. activation, % at 6.8 µM. AID 652067, 2013;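 active = activation above the mean of all tested compounds plus 3 SD, cut at about 5.5% in these data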;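 note: 100% = response to 3 µM Δ7-dafachronic acid high control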
# hgDAF-12 ag = H. glycines DAF-12 receptor agonists, primary screen, cell-based, luminescence, HEK293, GAL4 fusion, UAS-luciferase; 370,000 compounds, 1.8% hits; HEK293 GAL4-hgDAF12 UAS-luciferase reporter, agonist luminescence; normalized to butyrate control; activation, % at 6.8 µM;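 active = activation above a cutoff set at the mean of all screened compounds plus 3 SD, cut at about 10% in these data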;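 note: 0% = DMSO wells and 100% = sodium butyrate wells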
# ssDAF-12 act = S. stercoralis DAF-12 nuclear receptor activators, primary screen, cell-based, luminescence, HEK293, GRIP1 co-expression, lit1-tk-luc; Nuclear hormone receptor DAF-12 (Strongyloides stercoralis); 370,000 compounds, 1% hits; AID 652126, 2013; activation, % at 6.8 µM; HEK293 ssDAF-12/GRIP1 lit1-tk-luc reporter; % of 3 µM dafachronic acid response;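 active = activation above the mean over all tested compounds plus 3 SD, cut at about 0.9% in these data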;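 note: 0% = DMSO-only wells and 100% = 3 µM delta7-dafachronic acid wells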
# DAX1 inh-2 = DAX1 (NR0B1) inhibitors, primary screen, cell-based, HEK293, Gal4-DAX1, luciferase luminescence; Nuclear receptor subfamily 0 group B member 1 (Homo sapiens), P51843; HEK293 Gal4-DAX1 luciferase reporter; inhibition, % at 6.75 µM; 340,000 compounds, 0.99% hits;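 active = inhibition above the mean over all tested compounds plus 3 SD, cut at about 4.2% in these data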;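 note: 0% = DAX1-transfected cells with DMSO and 100% = empty-vector control cells with DMSO; inhibition shows as a rise in luminescence from relieved DAX1 repression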
# Target sequence (P51843 207-470 limits assumed): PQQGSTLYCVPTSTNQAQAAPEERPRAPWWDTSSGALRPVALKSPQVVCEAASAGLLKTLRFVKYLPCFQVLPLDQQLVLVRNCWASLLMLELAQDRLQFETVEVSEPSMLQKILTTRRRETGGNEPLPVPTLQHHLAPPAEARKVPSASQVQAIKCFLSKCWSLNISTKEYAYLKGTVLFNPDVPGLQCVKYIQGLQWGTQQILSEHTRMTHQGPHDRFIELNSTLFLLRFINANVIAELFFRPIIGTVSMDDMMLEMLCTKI
# An asterisk follows results filed as active; nt = no result given.
SMILES,DAX1 inh-1,hcDAF-12 act,hgDAF-12 ag,ssDAF-12 act,DAX1 inh-2
CCNS(=O)(=O)c1ccc2c(c1)NCC2,-0.3,-1.6,-3.2,1.7*,-0.2
CCOC(=O)c1c(NC(=O)COC(=O)c2cc(OC)c(OC)cc2[N+](=O)[O-])sc(C)c1C,0.1,2.6,-0.6,1.4*,1.6
O=C(Nc1ccccc1)c1cnc2n(c1=O)CCS2,2.3,6.1*,10.0,-0.1,0.4
Cc1ccc2ccccc2c1C(O)c1ncc(-c2ccccc2Cl)[nH]1 (stereo not drawn),-0.2,0.3,1.0,-1.4,nt
CC(N)c1csc(Nc2cc(Oc3ccccc3)ncn2)n1 (stereo not drawn),0.1,-1.7,-2.0,-1.7,nt
CN(CC(=O)Nc1ccccc1Br)C(=O)c1ccccc1OCc1ccccc1Cl,-0.6,-2.8,-2.1,-1.1,-1.2
N=C1C(=O)OCC1c1ccccc1NC(=O)Nc1ccccc1 (stereo not drawn),0.6,4.4,-1.0,0.1,7.1*
Cc1occc1-c1nnc(SCC(=O)Nc2ccccn2)n1-c1ccccc1,-0.3,-2.7,1.9,0.3,nt
COc1ccccc1NC(=O)c1ccc2nc(C)sc2c1,0.1,0.3,3.9,-1.1,1.0
Cc1ccc(C(=O)Nc2ccc3c(c2)OCO3)o1,1.5,2.9,10.2,0.7,1.4
Cc1nc(C(F)(F)F)ccc1C(=O)Nc1ccc(C(F)(F)F)cn1,0.1,1.3,0.3,-0.8,-0.9
Cc1cc(C)n2nc(C(=O)N(C)c3c(N)n(Cc4ccccc4)c(=O)[nH]c3=O)nc2n1,-0.4,0.1,-1.4,-0.3,1.8
OC1c2cc(Cl)ccc2-c2c(Cl)cc(Cl)cc21 (stereo not drawn),-1.6,4.2,2.0,-0.4,5.4*
CC(=O)NCCCNc1ccc([N+](=O)[O-])cc1,-0.7,6.1*,5.4,-1.0,-0.1
COc1cccc(/C=C/C(=O)c2ccc[nH]2)c1,1.3,3.2,6.2,1.2*,2.0
CCCCn1c(N)c(N(CC(C)C)C(=O)CCCn2c(=O)oc3ccccc32)c(=O)[nH]c1=O,0.1,-1.3,0.9,-1.4,4.3*
Cc1ccc(NC(=O)Nc2ccc3c(c2)CCC3)c(C)c1,1.4,0.9,-0.1,-0.6,0.0
Cc1cc(C(=O)NNS(=O)(=O)c2cccc(Cl)c2)nn1C(C)(C)C,0.5,-1.1,-0.6,-1.0,4.2*
COc1cccc(NC(=O)Nc2nc(SC)ns2)c1,1.7,3.8,12.4*,0.2,7.2*
O=[N+]([O-])c1cccnc1Oc1ccc(OCc2ccccc2)cc1,0.6,-0.6,6.0,-0.1,1.5
Cc1ccc(-c2cc(=O)c3ccccc3[nH]2)cc1,0.1,1.1,3.7,-0.9,3.0
CN1CCN(c2ccc(CNS(=O)(=O)c3ccsc3)cc2)CC1,0.4,0.6,0.5,-1.1,nt
Cc1ccsc1/C=N\NC(=O)c1n[nH]c2c1CCC2,0.6,6.0*,9.8,1.0*,-1.8
CCOC(=O)c1c(CC(C)C)csc1/N=C/C1C(=O)CC(C)(C)CC1=O,0.0,-1.9,-1.6,-1.2,5.5*
Cn1c(COc2ccc([N+](=O)[O-])cc2)nnc1SCC(=O)NCC1CCCO1 (stereo not drawn),0.0,-2.5,0.2,1.0*,-0.5
SMILES,DAX1 inh-1,hcDAF-12 act,hgDAF-12 ag,ssDAF-12 act,DAX1 inh-2
CC(C)C(=O)NNc1nc2ccccc2s1,0.9,6.2*,8.7,-0.8,-0.3
CCCCCn1nnnc1C1(C)CCSCC(=O)N1Cc1ccco1 (stereo not drawn),-0.2,-1.6,0.8,0.0,nt
COC(=O)CCN(C1CCCCC1)S(=O)(=O)c1ccc(S(=O)(=O)N2CCCCC2)cc1,0.2,5.8*,0.3,-0.9,0.6
Cc1coc2cc3oc(=O)c(CCC(=O)NCC(=O)O)c(C)c3cc12,0.0,0.2,0.5,-0.8,6.1*
COc1cc(Cl)cc(C(c2c(C(=O)O)[nH]c3ccccc23)c2c(C(=O)O)[nH]c3ccccc23)c1O,0.6,5.7*,1.6,-0.8,1.3
CN(C)c1ccc(N/C=C/C(=O)c2ccco2)cc1,0.8,1.3,3.9,-0.2,4.3*
O=Cc1ccc(OCc2cccc(C(F)(F)F)c2)cc1O,-1.1,-1.3,3.4,-0.1,7.2*
Fc1ccc(-n2nnc(-c3ccnc4ccccc34)n2)cc1,0.7,4.0,5.3,-0.1,2.9
Cc1ccc(NC(=O)CSc2ncccn2)cc1F,-1.4,-0.6,1.6,-1.6,5.7*
C=CCN1C(=O)[C@@H](CC(=O)N2CCC(c3ccccc3)CC2)[C@]2(C(=O)OC)CCCCC=C12,0.0,-1.2,-1.2,-0.7,nt
O=C(COC(=O)c1ccco1)Nc1nc2ccc([N+](=O)[O-])cc2s1,0.5,-0.1,-0.8,-0.8,-0.5
COC(=O)Nc1nc2ccc(SC(C)C)cc2[nH]1,-2.0,-0.2,6.3,-0.4,-0.7
Cc1ccccc1NC(=O)c1ccc2ccccc2c1,1.1,2.4,6.0,-0.4,5.0*
COCCNc1nc(Oc2ccc(CC(=O)OC)cc2)c2sc(-c3ccccc3)cc2n1,3.8*,3.1,-1.8,-0.6,nt
CC(C)(C)c1ccc(C(=O)NCc2ccccc2)cc1,1.6,1.6,10.0,-1.2,2.0
Cc1cc2nc(-c3cccc(Cl)c3)c(CC3CCCCC3)n2c(C)c1Br,1.9,3.0,3.1,0.1,nt
CC1=NN(c2nc(-c3ccc(C)cc3)cs2)C(=O)C1N=Nc1ccccc1O (stereo not drawn),-0.2,1.8,1.0,0.9*,nt
COc1ccc(CN2C(=O)C(CC(=O)NC3CC3)CC(C(=O)N(C)C)=C2C)cc1 (stereo not drawn),0.3,0.9,1.9,-1.2,0.8
Cc1ccc(S(=O)(=O)N2CCN(C(=O)C(C)Cn3cncn3)CC2)cc1C (stereo not drawn),-0.1,-1.4,1.5,-0.7,-0.1
O=C(N/N=C/c1ccccn1)c1ccc(NC(=O)c2ccc(F)cc2)cc1,-1.0,1.0,-2.0,-0.9,-1.9
O=C(COC(=O)c1nc(Cl)ccc1Cl)Nc1ccc(Cl)cc1,-0.4,0.6,0.2,-0.9,0.3
CC1CCC/C(=N/NC(=O)c2ccccc2-n2cccc2)C1 (stereo not drawn),0.0,6.1*,1.5,-1.3,-0.7
Cc1c(C(=O)Nc2nccs2)oc2ccc(F)cc12,2.0,6.3*,8.9,1.6*,2.3
COc1ccc(NC(=O)c2sc3nc(C)cc(C)c3c2N)cc1,1.8,1.7,9.1,-0.7,3.0
O=C(COC(=O)c1ccco1)c1ccc2ccccc2c1,0.2,1.9,0.9,-0.6,0.3
Cc1ccc(NC(=O)c2ccc3c(c2)OCCO3)cc1,1.8,4.8,9.1,-0.5,-1.6

# Source: PubChem (The Scripps Research Institute Molecular Screening Center)
